Test results from PubChem BioAssay AID1832 (Broad Institute, 2009).
The campaign covered roughly 300,000 compounds. About 1,100 (0.37%) were called active. Only a selection was taken, and actives are over-represented in it overall. Unmarked numbers belong to inactive results.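 The calls were made as follows: active = inhibition past about -25% in most replicates, and total fluorescence under double the plate's negative control median (limit read from the data); inconclusive = replicates evenly split on the limit, or fluorescence at least double controls; inactive = too little inhibition in most replicates.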

These compounds were tested against Zinc finger protein mex-5 (Caenorhabditis elegans) (UniProt Q9XUB2) (assay: MEX-5 zinc finger RNA-binding disruptors – biochemical, C. elegans, fluorescence polarization, MLPCN library, primary screen (AID 1832;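 also: 0% = DMSO and -100% = 5 µM competing unlabeled TCR2 RNA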)). Conditions: MEX-5/FITC-TCR2 RNA binding, at 10 µM, stronger effect = lower value.
Sequence of Zinc finger protein mex-5 (Caenorhabditis elegans) (Q9XUB2 whole entry, looked up): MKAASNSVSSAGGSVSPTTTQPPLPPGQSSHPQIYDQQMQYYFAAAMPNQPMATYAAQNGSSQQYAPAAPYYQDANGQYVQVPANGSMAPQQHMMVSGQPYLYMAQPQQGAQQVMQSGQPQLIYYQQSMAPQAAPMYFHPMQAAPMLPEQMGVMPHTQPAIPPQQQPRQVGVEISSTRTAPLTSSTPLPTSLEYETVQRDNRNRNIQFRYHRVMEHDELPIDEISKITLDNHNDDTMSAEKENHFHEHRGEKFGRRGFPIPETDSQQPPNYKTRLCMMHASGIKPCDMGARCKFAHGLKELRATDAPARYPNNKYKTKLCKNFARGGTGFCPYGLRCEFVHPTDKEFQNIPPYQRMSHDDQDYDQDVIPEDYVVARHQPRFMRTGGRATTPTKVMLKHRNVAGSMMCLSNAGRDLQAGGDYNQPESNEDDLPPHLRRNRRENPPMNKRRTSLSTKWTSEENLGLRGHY
In the case of `O=C1NC(=O)N(c2ccc(F)cc2)C(=O)/C1=C/c1ccc2c(c1)CCCN2Cc1ccccc1`, the activity score (negative = inhibition of binding) is reported as -7.18%.
In the case of `Cc1cc(/C=C2/C(=O)NC(=O)N(Cc3ccco3)C2=O)c(C)n1-c1ccc(C(=O)O)cc1`, the activity score (negative = inhibition of binding) is reported as -4.55%.
For `O=Cc1cn(Cc2ccc(F)cc2Cl)c2ccccc12`, the activity score (negative = inhibition of binding) was -1.5%.
`COc1ccc2[nH]c3c(c2c1)CCN[C@H]3C` was tested, and the activity score (negative = inhibition of binding) was 2.22%.
Work on `Cc1cccc(N2C(=O)NC(=O)/C(=C\c3cnn(-c4ccccc4)c3)C2=O)c1` yielded an activity score (negative = inhibition of binding) of 1.06%.
`COc1ccc(N2C(=O)/C(=C/c3ccco3)C(=O)NC2=S)cc1` was tested, and the activity score (negative = inhibition of binding) was -95.1% (active).
For `O=C1NC(=O)N(c2ccccc2)C(=O)/C1=C/c1ccc([N+](=O)[O-])s1`, the activity score (negative = inhibition of binding) was -35.6% (active).
`CN(C)CC1CCCCC1OC(=O)c1ccc(Cl)c(Cl)c1` (stereo not given) gave an activity score (negative = inhibition of binding) of -0.533%.
Work on `COc1cccc(-c2nc3ccc(N4CCN(C)CC4)cc3[nH]2)c1` yielded an activity score (negative = inhibition of binding) of 2.54%.
Compound `COc1ccc(CN2C(=O)NC(=O)/C(=C\c3ccc(OC)c(OC)c3OC)C2=O)cc1` has an activity score (negative = inhibition of binding) of 7.01%.
